Experiments:
Test in all cases: DAPPL (digital affinity profiling via proximity ligation, sequencing); 10 mM Tris-HCl pH 7.5, 50 mM NaCl, 1 mM DTT, 4% glycerol, room temperature, 30 min; GST-TFs on glutathione beads, 16-mer random dsDNA library, 0.1% formaldehyde crosslink after washing; high values mean tight binding
Settings in all cases: protein: recombinant; tags: N-terminal GST; dsDNA, one strand shown
ELK1 = biological target: T1, ELK1 (Homo sapiens, UniProt P19419 1-428)
T1 sequence: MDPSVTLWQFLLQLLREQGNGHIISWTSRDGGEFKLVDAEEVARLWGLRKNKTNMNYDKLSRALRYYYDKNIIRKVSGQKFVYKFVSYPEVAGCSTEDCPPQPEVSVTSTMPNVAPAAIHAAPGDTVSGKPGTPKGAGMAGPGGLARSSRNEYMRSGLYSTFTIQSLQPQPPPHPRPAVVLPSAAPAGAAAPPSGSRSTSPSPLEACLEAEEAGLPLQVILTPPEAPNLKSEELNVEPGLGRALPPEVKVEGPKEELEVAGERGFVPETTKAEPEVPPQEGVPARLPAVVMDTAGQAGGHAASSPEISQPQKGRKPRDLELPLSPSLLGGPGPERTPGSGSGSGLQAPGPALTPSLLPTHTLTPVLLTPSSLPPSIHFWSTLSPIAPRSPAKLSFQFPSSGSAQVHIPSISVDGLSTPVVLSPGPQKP
In short: (§1)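 Pools were built from human transcription factors expressed in yeast as GST fusions, captured on glutathione beads and DNA-barcoded, along with a tag-only sample. Incubation with 200 nmole of a 16-mer random double-stranded DNA library lasted 30 min at room temperature in Tris/NaCl/DTT/glycerol buffer, and was followed by washing, 0.1% formaldehyde crosslinking, proximity ligation, PCR amplification and Illumina NextSeq500 sequencing. Binding signal is the quotient of each hexamer's read frequency for a factor and its frequency for the tag-only sample.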

GABPA = biological target: T2, GABPA (Homo sapiens, UniProt Q06546 1-454)
T2 sequence: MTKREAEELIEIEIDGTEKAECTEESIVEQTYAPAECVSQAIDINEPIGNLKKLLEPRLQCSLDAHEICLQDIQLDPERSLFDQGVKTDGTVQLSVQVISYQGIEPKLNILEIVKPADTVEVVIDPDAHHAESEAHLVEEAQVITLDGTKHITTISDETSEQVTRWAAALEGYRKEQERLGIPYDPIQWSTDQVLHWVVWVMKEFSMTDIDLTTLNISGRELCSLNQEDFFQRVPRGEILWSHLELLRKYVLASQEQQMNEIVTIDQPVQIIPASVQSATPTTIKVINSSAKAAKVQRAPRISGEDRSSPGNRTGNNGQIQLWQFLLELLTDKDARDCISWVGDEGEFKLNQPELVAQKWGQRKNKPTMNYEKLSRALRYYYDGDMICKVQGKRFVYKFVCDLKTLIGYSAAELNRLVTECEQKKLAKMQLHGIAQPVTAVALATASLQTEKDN
In short: as §1

ERG = biological target: T3, ERG (Homo sapiens, UniProt P11308 1-479)
T3 sequence: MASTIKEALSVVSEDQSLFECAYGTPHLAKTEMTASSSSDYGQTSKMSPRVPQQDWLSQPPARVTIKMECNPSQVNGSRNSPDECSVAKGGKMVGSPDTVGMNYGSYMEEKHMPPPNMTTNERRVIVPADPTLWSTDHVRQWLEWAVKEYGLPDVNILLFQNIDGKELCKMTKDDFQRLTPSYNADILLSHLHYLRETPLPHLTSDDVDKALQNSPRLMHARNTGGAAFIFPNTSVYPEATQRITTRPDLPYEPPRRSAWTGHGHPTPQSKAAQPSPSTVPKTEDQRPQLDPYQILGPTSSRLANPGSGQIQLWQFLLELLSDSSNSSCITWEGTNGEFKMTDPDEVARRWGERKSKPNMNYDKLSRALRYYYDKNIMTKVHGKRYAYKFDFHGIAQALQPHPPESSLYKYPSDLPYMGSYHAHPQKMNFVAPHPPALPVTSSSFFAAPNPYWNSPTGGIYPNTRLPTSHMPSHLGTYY
In short: as §1

ELF1 = ELF1 (Homo sapiens, UniProt P32519 1-619)
In short: as §1

EHF = biological target: T4, EHF (Homo sapiens, UniProt Q9NZC4 1-300)
T4 sequence: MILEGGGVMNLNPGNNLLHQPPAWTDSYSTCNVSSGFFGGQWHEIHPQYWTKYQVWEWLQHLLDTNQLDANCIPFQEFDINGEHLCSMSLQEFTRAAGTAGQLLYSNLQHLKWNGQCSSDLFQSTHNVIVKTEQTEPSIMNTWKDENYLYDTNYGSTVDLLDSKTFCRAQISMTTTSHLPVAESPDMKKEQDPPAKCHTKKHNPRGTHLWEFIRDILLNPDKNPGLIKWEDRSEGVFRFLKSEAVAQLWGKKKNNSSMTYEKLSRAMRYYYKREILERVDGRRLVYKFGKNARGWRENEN
In short: as §1

SPI1 = SPI1 (Homo sapiens, UniProt P17947 1-270)
In short: as §1

SPIB = SPIB (Homo sapiens, UniProt Q01892 1-262)
In short: as §1

FEV = biological target: T5, FEV (Homo sapiens, UniProt Q99581 1-238)
T5 sequence: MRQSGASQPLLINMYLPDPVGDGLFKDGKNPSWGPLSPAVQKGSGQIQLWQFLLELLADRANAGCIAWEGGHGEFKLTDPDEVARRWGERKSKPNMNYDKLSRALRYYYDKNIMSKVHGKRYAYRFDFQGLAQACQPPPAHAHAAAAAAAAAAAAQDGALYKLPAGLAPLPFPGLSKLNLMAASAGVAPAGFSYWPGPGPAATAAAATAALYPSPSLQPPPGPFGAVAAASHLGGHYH
In short: as §1

ETV5 = ETV5 (Homo sapiens, UniProt P41161 1-510)
In short: as §1

ELF4 = ELF4 (Homo sapiens, UniProt Q99607 1-663)
In short: as §1

ELF3 = biological target: T6, ELF3 (Homo sapiens, UniProt P78545 1-371)
T6 sequence: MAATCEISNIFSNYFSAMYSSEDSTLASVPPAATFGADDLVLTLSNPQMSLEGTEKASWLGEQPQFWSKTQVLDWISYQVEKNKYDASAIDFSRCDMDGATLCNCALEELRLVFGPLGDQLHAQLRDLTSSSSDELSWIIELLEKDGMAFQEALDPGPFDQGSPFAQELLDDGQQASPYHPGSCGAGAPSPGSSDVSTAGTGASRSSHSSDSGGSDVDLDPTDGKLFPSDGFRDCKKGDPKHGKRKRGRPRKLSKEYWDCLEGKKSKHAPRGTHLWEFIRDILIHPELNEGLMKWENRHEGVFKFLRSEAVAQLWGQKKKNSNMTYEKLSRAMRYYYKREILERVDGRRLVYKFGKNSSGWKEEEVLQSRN
In short: as §1

ETV1 = ETV1 (Homo sapiens, UniProt P50549 1-477)
In short: as §1

ERF = biological target: T7, ERF (Homo sapiens, UniProt P50548 1-548)
T7 sequence: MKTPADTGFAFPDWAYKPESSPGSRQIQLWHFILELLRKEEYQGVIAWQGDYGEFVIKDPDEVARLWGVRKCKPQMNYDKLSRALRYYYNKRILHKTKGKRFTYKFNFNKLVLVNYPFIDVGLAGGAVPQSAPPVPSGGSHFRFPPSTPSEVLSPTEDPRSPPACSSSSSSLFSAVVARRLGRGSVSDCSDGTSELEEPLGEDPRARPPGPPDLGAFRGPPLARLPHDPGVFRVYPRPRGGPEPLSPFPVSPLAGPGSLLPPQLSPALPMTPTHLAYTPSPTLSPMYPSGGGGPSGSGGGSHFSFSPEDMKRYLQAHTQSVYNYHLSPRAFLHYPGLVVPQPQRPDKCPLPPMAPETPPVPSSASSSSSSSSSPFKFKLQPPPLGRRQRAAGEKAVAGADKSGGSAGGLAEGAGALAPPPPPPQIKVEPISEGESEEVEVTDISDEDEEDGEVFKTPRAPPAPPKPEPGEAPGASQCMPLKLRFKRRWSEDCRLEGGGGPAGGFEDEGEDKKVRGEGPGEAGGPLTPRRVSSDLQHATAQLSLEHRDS
In short: as §1

ETV3L = biological target: T8, ETV3L (Homo sapiens, UniProt Q6ZN32 1-361)
T8 sequence: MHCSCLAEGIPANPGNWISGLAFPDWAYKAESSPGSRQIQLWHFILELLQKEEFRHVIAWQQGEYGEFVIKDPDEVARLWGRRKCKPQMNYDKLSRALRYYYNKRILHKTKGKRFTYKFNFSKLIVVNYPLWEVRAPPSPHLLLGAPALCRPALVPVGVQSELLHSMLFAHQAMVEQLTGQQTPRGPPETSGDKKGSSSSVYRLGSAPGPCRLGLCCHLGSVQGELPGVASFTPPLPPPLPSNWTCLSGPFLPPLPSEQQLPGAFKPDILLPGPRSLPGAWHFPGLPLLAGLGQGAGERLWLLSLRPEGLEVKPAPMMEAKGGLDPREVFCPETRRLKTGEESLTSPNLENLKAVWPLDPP
In short: as §1

ETS2 = biological target: T9, ETS2 (Homo sapiens, UniProt P15036 1-469)
T9 sequence: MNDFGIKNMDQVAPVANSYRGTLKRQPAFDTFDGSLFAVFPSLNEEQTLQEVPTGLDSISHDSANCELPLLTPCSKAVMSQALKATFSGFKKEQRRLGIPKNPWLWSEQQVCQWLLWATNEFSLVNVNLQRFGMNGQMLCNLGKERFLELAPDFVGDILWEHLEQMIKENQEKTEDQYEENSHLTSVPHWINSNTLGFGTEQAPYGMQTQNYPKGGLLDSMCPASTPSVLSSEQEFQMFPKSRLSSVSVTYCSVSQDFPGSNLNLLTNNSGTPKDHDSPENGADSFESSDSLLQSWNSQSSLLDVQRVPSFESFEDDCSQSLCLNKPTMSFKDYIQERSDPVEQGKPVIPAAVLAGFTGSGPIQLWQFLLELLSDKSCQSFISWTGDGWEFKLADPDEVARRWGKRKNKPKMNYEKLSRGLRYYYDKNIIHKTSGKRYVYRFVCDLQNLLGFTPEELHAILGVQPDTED
In short: as §1

SPDEF = biological target: T10, SPDEF (Homo sapiens, UniProt O95238 1-335)
T10 sequence: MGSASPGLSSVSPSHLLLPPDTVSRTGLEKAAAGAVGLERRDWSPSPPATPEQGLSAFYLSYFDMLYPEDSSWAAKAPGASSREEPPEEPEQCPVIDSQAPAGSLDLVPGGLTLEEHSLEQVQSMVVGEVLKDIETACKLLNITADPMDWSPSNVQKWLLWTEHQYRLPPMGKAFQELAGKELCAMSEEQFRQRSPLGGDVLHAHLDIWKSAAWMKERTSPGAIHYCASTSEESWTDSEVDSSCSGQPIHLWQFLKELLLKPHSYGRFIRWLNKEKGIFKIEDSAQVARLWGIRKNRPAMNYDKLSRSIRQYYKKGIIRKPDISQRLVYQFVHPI
In short: as §1

ETV7 = biological target: T11, ETV7 (Homo sapiens, UniProt Q9Y603 1-341)
T11 sequence: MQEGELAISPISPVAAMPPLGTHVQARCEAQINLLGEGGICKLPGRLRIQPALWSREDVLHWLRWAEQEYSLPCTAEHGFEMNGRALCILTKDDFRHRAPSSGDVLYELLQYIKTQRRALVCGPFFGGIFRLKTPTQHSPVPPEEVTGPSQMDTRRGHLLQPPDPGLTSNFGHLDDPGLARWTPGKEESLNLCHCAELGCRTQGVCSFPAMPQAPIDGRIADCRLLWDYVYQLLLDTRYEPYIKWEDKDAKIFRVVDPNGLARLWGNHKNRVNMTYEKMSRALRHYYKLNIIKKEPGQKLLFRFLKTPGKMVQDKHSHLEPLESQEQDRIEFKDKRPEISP
In short: as §1

ETV3 = biological target: T12, ETV3 (Homo sapiens, UniProt P41162-2 1-143)
T12 sequence: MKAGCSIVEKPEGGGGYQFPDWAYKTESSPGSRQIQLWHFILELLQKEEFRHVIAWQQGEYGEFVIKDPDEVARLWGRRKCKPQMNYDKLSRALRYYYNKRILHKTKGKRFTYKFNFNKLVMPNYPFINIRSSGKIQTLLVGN
In short: as §1

ETV6 = ETV6 (Homo sapiens, UniProt P41212 1-452)
In short: as §1

Sequence of ETV6 (P41212 whole entry): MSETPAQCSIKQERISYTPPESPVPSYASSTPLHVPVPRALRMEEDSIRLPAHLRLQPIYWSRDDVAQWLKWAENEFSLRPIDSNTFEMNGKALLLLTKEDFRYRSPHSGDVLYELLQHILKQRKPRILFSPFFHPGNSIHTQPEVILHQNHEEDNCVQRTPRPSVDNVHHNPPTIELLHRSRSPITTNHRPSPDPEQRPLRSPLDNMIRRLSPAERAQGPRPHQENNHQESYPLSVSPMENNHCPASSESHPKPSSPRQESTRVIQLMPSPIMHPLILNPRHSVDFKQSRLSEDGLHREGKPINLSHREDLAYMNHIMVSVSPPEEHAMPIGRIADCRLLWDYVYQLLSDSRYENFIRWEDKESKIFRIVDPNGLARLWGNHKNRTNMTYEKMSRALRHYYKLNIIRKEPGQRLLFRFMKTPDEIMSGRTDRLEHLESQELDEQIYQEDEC
Sequence of ETV5 (P41161 whole entry): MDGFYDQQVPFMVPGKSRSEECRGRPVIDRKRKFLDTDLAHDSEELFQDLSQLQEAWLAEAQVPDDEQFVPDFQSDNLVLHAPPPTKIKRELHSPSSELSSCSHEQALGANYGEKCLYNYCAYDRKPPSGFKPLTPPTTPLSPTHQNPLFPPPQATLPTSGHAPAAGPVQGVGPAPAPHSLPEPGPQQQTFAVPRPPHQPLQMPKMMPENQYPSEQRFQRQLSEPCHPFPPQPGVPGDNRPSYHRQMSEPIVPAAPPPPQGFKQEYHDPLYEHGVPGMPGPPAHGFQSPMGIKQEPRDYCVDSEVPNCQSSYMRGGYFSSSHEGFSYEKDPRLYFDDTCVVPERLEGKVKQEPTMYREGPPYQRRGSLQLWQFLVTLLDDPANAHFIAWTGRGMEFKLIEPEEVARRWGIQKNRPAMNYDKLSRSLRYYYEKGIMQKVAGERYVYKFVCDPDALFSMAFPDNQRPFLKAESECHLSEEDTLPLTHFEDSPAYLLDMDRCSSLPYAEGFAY
Sequence of ELF1 (P32519 whole entry): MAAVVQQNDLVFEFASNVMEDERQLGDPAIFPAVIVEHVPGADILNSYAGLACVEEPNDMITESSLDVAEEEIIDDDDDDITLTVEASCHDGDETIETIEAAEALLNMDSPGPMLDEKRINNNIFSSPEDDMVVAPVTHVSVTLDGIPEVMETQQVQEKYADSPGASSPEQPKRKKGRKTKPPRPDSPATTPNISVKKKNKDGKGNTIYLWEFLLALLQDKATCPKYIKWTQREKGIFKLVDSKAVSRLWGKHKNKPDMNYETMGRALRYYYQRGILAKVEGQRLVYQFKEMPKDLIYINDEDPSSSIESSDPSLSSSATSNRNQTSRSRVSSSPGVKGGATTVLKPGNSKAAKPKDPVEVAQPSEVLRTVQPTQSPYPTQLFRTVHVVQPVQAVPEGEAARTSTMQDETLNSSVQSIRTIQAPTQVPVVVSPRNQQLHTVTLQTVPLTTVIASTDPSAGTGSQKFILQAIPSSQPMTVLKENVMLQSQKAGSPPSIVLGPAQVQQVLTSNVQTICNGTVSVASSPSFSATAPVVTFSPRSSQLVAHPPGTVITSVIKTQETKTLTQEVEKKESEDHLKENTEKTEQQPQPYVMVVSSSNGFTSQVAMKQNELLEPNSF
Sequence of SPIB (Q01892 whole entry): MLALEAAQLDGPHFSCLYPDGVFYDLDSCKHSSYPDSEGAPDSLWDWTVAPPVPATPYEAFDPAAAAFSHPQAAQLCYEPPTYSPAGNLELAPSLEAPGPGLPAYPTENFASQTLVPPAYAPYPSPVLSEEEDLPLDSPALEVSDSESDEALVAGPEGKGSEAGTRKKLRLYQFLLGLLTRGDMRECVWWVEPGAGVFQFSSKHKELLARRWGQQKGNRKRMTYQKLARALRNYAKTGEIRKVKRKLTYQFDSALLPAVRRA
Sequence of ELF4 (Q99607 whole entry): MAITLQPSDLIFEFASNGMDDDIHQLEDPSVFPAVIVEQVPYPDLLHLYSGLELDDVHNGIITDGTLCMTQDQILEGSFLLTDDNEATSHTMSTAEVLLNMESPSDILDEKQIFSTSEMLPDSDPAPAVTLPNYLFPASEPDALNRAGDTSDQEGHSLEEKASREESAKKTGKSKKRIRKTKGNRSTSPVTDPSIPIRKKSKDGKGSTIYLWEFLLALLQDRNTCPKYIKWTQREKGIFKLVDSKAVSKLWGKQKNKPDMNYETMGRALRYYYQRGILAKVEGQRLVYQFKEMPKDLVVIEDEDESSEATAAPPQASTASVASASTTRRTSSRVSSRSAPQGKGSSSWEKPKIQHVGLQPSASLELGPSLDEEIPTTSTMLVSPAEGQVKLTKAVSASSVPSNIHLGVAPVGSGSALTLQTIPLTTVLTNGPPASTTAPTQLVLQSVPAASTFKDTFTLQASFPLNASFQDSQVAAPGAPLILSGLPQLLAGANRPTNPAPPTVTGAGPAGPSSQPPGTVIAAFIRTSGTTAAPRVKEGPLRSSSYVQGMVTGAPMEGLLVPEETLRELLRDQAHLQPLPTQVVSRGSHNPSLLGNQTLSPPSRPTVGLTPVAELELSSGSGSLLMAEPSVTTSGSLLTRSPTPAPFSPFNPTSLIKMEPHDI
Sequence of ETV1 (P50549 whole entry): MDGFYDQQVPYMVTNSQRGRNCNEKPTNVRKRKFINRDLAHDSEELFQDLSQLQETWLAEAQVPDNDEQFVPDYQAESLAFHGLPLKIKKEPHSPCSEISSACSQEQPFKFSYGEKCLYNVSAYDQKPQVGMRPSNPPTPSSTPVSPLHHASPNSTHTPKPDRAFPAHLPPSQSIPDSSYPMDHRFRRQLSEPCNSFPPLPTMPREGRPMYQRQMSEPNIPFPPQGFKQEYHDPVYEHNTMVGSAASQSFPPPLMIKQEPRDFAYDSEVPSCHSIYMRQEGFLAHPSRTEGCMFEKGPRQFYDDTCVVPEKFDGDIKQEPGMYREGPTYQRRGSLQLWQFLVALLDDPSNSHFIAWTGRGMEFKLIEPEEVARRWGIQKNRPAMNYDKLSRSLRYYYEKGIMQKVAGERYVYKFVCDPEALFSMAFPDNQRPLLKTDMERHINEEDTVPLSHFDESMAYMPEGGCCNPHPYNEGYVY

AGTGCA
binding signal (ELK1): 1.1 fold enrichment (6-mer frequency, TF over GST control)
binding signal (GABPA): 1.1 fold enrichment (6-mer frequency, TF over GST control)
binding signal (ERG): 1.07 fold enrichment (6-mer frequency, TF over GST control)
binding signal (ELF1): 1.07 fold enrichment (6-mer frequency, TF over GST control)
binding signal (EHF): 1.09 fold enrichment (6-mer frequency, TF over GST control)
binding signal (SPI1): 1.47 fold enrichment (6-mer frequency, TF over GST control)
binding signal (SPIB): 1.08 fold enrichment (6-mer frequency, TF over GST control)
binding signal (FEV): 1.15 fold enrichment (6-mer frequency, TF over GST control)
binding signal (ETV5): 1.14 fold enrichment (6-mer frequency, TF over GST control)
binding signal (ELF4): 1.03 fold enrichment (6-mer frequency, TF over GST control)
binding signal (ELF3): 1.16 fold enrichment (6-mer frequency, TF over GST control)
binding signal (ETV1): 1.11 fold enrichment (6-mer frequency, TF over GST control)
binding signal (ERF): 1.12 fold enrichment (6-mer frequency, TF over GST control)
binding signal (ETV3L): 1.03 fold enrichment (6-mer frequency, TF over GST control)
binding signal (ETS2): 1.08 fold enrichment (6-mer frequency, TF over GST control)
binding signal (SPDEF): 1.07 fold enrichment (6-mer frequency, TF over GST control)
binding signal (ETV7): 1.18 fold enrichment (6-mer frequency, TF over GST control)
binding signal (ETV3): 1.05 fold enrichment (6-mer frequency, TF over GST control)
binding signal (ETV6): 1.16 fold enrichment (6-mer frequency, TF over GST control)

Reference: article PMC7862700, “An all-to-all approach to the identification of sequence-specific readers for epigenetic DNA modifications on cytosine”
